Each structure is given as a SMILES string. Inconclusive results are not listed. A call without a number means that no potency is given here. Active and inactive are the calls of the source. Calls follow the shape of the dose curve; as a rule, active = well fitted inhibition curve with a large enough effect in the repeat runs; inconclusive = weak or mixed curves; inactive = flat fitted curve, though single readings scatter.
Potency is read from the fitted curve at half-maximal effect.

The target in this experiment is Voltage-gated inwardly rectifying potassium channel KCNH2 (Homo sapiens) (UniProt Q12809). Put plainly: Human Ether-a-go-go-Related Gene (hERG) channel small molecule antagonists: fluorescence cell-based qHTS assay (AID 1671200). Also: nearly all actives have a fitted effect of over 50% in size. The following applies: hERG-U2OS cells, FluxOR thallium flux fluorescence; series mostly up to 76.8 µM. The text has this: National Center for Advancing Translational Sciences [NCATS]
Voltage-gated inwardly rectifying potassium channel KCNH2 (Homo sapiens), sequence (Q12809 whole entry, looked up): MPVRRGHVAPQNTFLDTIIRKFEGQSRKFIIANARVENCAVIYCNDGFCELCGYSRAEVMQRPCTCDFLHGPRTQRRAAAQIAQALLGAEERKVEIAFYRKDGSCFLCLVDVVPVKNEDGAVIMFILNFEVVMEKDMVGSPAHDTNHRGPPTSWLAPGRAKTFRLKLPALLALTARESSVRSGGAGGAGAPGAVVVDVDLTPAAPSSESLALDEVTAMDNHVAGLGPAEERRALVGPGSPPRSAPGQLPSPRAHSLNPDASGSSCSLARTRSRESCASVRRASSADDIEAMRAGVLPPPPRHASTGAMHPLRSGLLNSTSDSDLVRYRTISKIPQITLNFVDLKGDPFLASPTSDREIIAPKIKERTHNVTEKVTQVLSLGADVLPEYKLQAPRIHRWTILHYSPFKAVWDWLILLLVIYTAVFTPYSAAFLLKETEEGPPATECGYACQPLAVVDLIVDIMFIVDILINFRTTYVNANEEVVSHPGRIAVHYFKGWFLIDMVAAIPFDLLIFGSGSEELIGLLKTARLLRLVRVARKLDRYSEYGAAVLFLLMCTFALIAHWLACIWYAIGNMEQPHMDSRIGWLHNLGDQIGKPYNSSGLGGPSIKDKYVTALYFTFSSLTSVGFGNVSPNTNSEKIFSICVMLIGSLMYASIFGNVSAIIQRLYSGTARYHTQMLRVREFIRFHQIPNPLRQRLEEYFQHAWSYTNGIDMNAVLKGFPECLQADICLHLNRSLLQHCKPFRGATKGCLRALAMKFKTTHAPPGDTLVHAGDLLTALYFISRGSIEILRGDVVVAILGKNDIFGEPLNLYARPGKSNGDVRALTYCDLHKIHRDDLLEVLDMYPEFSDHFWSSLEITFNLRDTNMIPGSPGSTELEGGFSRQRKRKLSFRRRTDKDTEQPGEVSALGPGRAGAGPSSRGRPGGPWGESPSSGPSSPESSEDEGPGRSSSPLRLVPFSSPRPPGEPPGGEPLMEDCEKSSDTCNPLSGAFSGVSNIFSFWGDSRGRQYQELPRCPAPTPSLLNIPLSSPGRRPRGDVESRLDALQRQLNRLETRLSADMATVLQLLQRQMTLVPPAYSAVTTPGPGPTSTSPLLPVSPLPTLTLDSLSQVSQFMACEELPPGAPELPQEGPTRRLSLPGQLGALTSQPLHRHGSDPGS
U.S. Environmental Protection Agency [EPA]
National Institutes of Environmental Health Sciences [NIEHS]
National Toxicology Program [NTP]
U.S. Food and Drug Administration [FDA]
Mutations in the hERG channel cause Long QT (LQT) syndrome. LQT syndrome is a cardiac disorder which can cause ventricle arrhythmia and sudden death. Additionally, compounds which block the hERG channel can cause acquired LQT syndrome. Several FDA approved drugs have been removed from the market due to their hERG blocking activity. A cell-based hERG channel inhibition assay can be used to screen chemical compounds that inhibit hERG channel. This assay measures hERG channel activity using thallium ions as surrogate ions to measure potassium into the cells.
Tox21 Assay Protocol Summary:
hERG-U2OS cells were resuspended in culture medium and dispensed into 1536-well, black wall/clear-bottom plates at 1000cells/well/3uL using a Multidrop Combi dispenser (Thermo Fisher, Waltham, MA). After plates were incubated at 37 C overnight, 3 uL of Loading Buffer provided by FluxOR II Potassium Ion Channel Assay kit (Thermo, Carlsbad, CA) was added to each well. The assay plates were then incubated at room temperature in the dark for 1h. […] After the assay plates were incubated at room temperature for 10 min, 1 uL of Stimulus Buffer provided by FluxOR II Potassium Ion Channel Assay kit was added into each well and fluorescence intensity (480nm excitation/540nm emission) was continuously measured for 2 min at 1 second intervals using a Functional Drug Screening System (FDSS) 7000EX kinetic plate reader (Hamamatsu, Japan).
In general terms: hERG is a cardiac potassium channel; its block is linked to QT prolongation.
On to `Cc1ccc(N)cc1C`, for which the Potency result is “inactive”.

Consider `Cc1cc(=O)[nH]o1`, for which the Potency entry was “inactive”.

In the case of `C=CC(=O)NCNC(=O)C=C`, the Potency result is “inactive”.

Take `CC(=O)[C@H]1CC[C@H]2[C@@H]3CC[C@H]4C[C@](C)(O)CC[C@]4(C)[C@H]3CC[C@]12C`: the Potency result was “inactive”.

Take `N#Cc1ccc(Cl)cc1`: the Potency entry was “inactive”.

In the case of `CN1C[C@H](CNC(=O)OCc2ccccc2)C[C@@H]2c3cccc4c3c(cn4C)C[C@H]21`, the Potency was 3.38 µM (active).

Regarding `CCOC(=O)CBr`, the Potency result is “inactive”.

In the case of `CCN(C)N=O`, the Potency entry was “inactive”.

Take `CC(C)=CCOc1c2occc2cc2ccc(=O)oc12`: the Potency entry is “inactive”.

For `c1ccc(C2CC2)c(OCC2=NCCN2)c1`, the Potency entry was “inactive”.

Consider `O=S1(=O)OC(c2cc(Br)c(O)c(Br)c2)(c2cc(Br)c(O)c(Br)c2)c2ccccc21`, for which the Potency result was “inactive”.

As to `O=S(=O)(O)C(F)(F)C(F)(F)C(F)(F)C(F)(F)F`, the Potency entry is “inactive”.

As for `CC(C)(C)C(O)C(Oc1ccc(Cl)cc1)n1cncn1` (stereo not given), the Potency entry was “inactive”.

For `CCOC(=O)COc1cc(-c2nn(C)c(OC(F)F)c2Cl)c(F)cc1Cl`, the Potency was 34.7 µM (active).

Take `O=C(NC(=O)c1c(F)cccc1F)Nc1cc(Cl)c(Oc2ncc(C(F)(F)F)cc2Cl)c(Cl)c1`: the Potency result is “inactive”.

For the compound `O=NN1CCCCCC1`, the Potency entry was “inactive”.

As for `C=CC(=O)OCC(C)O` (stereo not given), the Potency result is “inactive”.

In the case of `O=C(Nc1ccccc1)Nc1cnns1`, the Potency entry is “inactive”.

Turning to `CCCCNP(N)(N)=S`, the Potency result was “inactive”.

As to `c1ccc(CN2CCNCC2)cc1`, the Potency result is “inactive”.

Take `c1cc2ccc3cccc4ccc(c1)c2c34`: the Potency result was “inactive”.

On to `CCCN(CCCl)c1c([N+](=O)[O-])cc(C(F)(F)F)cc1[N+](=O)[O-]`, for which the Potency entry is “inactive”.

Regarding `COP(=S)(Oc1cc(Cl)c(Br)cc1Cl)c1ccccc1` (stereo not given), the Potency result was “inactive”.

For `CCCCCCCCOC(=O)c1ccc(C(=O)OCCCCCCCC)c(C(=O)OCCCCCCCC)c1`, the Potency result is “inactive”.

Turning to `CC(O)(CS(=O)(=O)c1ccc(F)cc1)C(=O)Nc1ccc(C#N)c(C(F)(F)F)c1` (stereo not given), the Potency entry was “inactive”.

Take `O=[Se]=O`: the Potency entry is “inactive”.

`Brc1ccccc1`: the Potency entry is “inactive”.

As to `O=C(O)c1ccccc1C(=O)Nc1cccc2ccccc12`, the Potency result is “inactive”.

As for `C=CC(=O)OC`, the Potency entry was “inactive”.

As to `ClCCCCBr`, the Potency entry was “inactive”.

In the case of `CO/C=C(/C(=O)OC)c1ccccc1COc1cccc(C(F)(F)F)n1`, the Potency result is “inactive”.

`Cn1cc[n+](C)c1` (tested in a mixture with another compound): the Potency result was “inactive”.

With `NCCCNCCCN`, the Potency entry was “inactive”.

In the case of `CC(C)(CCl)C(=O)Cl`, the Potency result was “inactive”.

`C/C=C/C=O`: the Potency entry was “inactive”.

Take `O=C(Nc1ccccc1)Nc1ccnc(Cl)c1`: the Potency result is “inactive”.

Consider `O=C(CBr)Nc1ccc(Cl)cc1C(=O)c1ccccc1F`, for which the Potency result is “inactive”.

With `CCCCCCCCCCOC(=O)c1ccccc1C(=O)OCCCCCCCCCC`, the Potency entry was “inactive”.

In the case of `CCc1ccc(C(=O)NN(C(=O)c2cc(C)cc(C)c2)C(C)(C)C)cc1`, the Potency result is “inactive”.

With `Cc1ccc(-c2c(Cl)nc(C#N)n2S(=O)(=O)N(C)C)cc1`, the Potency entry is “inactive”.

These data come from PubChem BioAssay (Tox21).
